# Source: PubChem
# Rows were chosen to be rich in hits. Some 3.3% of all compounds tested hit in one or more screens of this group.
# AmpC no deterg – blocks E. coli AmpC beta-lactamase in detergent-free assay | 0.52% of 330,000 active | AmpC nitrocefin hydrolysis, absorbance 480 nm, 0.0001% Triton | Potency, µM (top dose mostly 57.1 µM), for inactives: at the highest dose activity change, negative = inhibition, most hits filed as inhibitors | P00811 | AID 485341;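 note: plate controls were no compound for no effect and no enzyme for full effect; nearly all actives have a fitted effect of over 20% in size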
# Target sequence (P00811 whole entry, looked up): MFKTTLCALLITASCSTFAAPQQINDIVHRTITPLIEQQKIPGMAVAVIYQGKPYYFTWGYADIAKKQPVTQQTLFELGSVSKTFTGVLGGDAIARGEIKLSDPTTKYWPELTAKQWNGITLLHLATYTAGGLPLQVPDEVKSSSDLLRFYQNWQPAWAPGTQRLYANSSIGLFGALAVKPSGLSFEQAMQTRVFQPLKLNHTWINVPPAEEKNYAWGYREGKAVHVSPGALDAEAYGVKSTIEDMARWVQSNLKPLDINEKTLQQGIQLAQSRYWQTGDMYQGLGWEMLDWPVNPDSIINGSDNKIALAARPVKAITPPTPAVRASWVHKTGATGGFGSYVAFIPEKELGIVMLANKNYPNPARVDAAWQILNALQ
#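 AmpC (5.3 nM in the dispensed reagent) in 20 mM phosphate pH 7.0 with 0.01% (detergent screen) or 0.0001% Triton X-100 was preincubated with compounds for 15 min at room temperature. Nitrocefin was then added from an 800 uM solution, and hydrolysis was followed at 480 nm.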
# Sm TGR inh – blocks Schistosoma mansoni thioredoxin glutathione reductase. Q962Y6. 3% of 360,000 active. AID 485364. purified TGR, DTNB reduction, TNB absorbance 405 nm. Potency, µM (top dose mostly 114 µM), inactives show at the highest dose activity change, negative = inhibition, usual class: inhibitors; note: nearly all actives have a fitted effect of over 60% in size
#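 TGR 20 nM + NADPH 100 uM (dispensed conc.), cpd preinc 15 min RT; start with NADPH (500 uM addition) then DTNB (15 mM addition). Kinetic TNB absorbance, 405 nm filter. Four-parameter Hill fit across titration.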
# AmpC detergent – inhibitors of E. coli AmpC beta-lactamase with detergent. Potency, µM (titrated, usually from 114 µM), for the others: at the top dose activity change, negative = inhibition, hits mostly inhibitors. P00811. AmpC hydrolysis of nitrocefin, absorbance 480 nm, 0.01% Triton. 0.041% of 370,000 active. AID 485294;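 note: 0% = no-compound wells and -100% = no-enzyme wells; nearly all actives have a fitted effect of over 25% in size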
#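 AmpC (5.3 nM in the dispensed reagent) in 20 mM phosphate pH 7.0 with 0.01% (detergent screen) or 0.0001% Triton X-100 was preincubated with compounds for 15 min at room temperature. Nitrocefin was then added from an 800 uM solution, and hydrolysis was followed at 480 nm.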
# * = called active by the depositor; ? = inconclusive; / = no result given. Calls come from the whole dose curve; as a rule, active = well fitted curve in the direction sought with a large enough effect; inconclusive = small, poorly fitted or top-dose-only effect, or another doubt; inactive = no such curve, though single readings can be large; an effect the other way counts as inactive or inconclusive. Unless noted, % is set by controls: 0 for no effect and ±100 for the full control effect; potency is the fitted concentration of half-maximal effect.
SMILES,AmpC no deterg,Sm TGR inh,AmpC detergent
COc1ccc2c(c1)c1c(c(=O)n(-c3ccccc3)c(=O)n1CC(=O)Nc1ccc(F)cc1)n2C,/,-0.6%,10.2%
COc1ccc(C(=O)Nc2ccc(N3CCCC3)cc2)cc1,1.3%,56.2µM*,?
COc1cccc(CN2CCNC(=O)C2CC(=O)NCCN2CCOCC2)c1OC (configuration not stated),70.6%,-9.4%,-2.1%
CCN1CCN(C(c2ccccc2)c2nnnn2Cc2ccc(OC)cc2)CC1 (configuration not stated),22.5%,44.0%,2.8%
COc1ccc(C(=O)c2cccc(C(=O)c3ccc(OC)c(C)c3)c2)cc1C,-26.0%,-13.8%,0.5%
COC(=O)CN1C(=O)CSc2ccc(S(=O)(=O)Nc3cccc(Cl)c3C)cc21,/,1.0%,-3.5%
CC(C)Oc1ccc(CNS(=O)(=O)c2ccc3c(c2)C(C)(C)C(=O)N3C)cc1,/,2.1%,0.1%
CCCN(CC(=O)Nc1ccccc1OC)Cc1c(O)ccc2ccccc12,-28.2%,2µM*,-10.2%
O=C1NC(=O)N(CCc2ccc(F)cc2)C(=O)/C1=C\C=C\c1ccccc1,3.55µM*,?,-2.0%
Cc1ccc(/C=C/C(=O)OCC(=O)NC(C)C)o1,-10.4%,50.1µM*,3.8%
Cc1ccc(N2C(=O)CC(N(O)C3CC(=O)N(c4ccc(C)cc4)C3=O)C2=O)cc1 (configuration not stated),-15.2%,0.7%,3.7%
O=C(CSc1ccc2nnc(-c3cccnc3)n2n1)NCc1ccco1,-10.7%,31.6µM*,5.9%
CCOc1cccc2sc(N(Cc3cccnc3)C(=O)C3CCCCC3)nc12,/,10.0%,3.1%
CCOc1ccccc1N(CC(=O)N1CCc2ccccc2C1)S(=O)(=O)c1ccccc1,/,-1.1%,-3.1%
O=C1COc2ccc(C(=O)COC(=O)c3ncc(Cl)c(Cl)c3Cl)cc2N1,-6.8%,50.1µM*,-18.1%
COc1ccc(CCNC(=O)Cc2c(C)c3c(cc(C)c4c(C)coc43)oc2=O)cc1OC,/,-1.8%,-7.2%
CCOC(=O)c1c(C)[nH]c(CCC(=O)NCc2ccc(OC)c(OC)c2)c1C,/,4.7%,13.4%
CCCOc1ccc(N2C(=O)CC(N(CCc3ccc(OC)c(OC)c3)C(=O)c3ccccc3)C2=O)cc1 (configuration not stated),133.7%,6.1%,-0.7%
CC(=O)c1ccccc1OC(=O)c1ccc([N+](=O)[O-])o1,-7.3%,15.8µM*,2.2%
COc1cccc(CNC(=O)Cc2csc3ccccc23)c1OC,/,1.4%,17.8%
COc1ccc(NC(=O)c2ccc(-c3ccc([N+](=O)[O-])cc3)o2)cc1OC,14.9%,-9.7%,-12.4%
COc1ccc2c(C(=O)CN(C)C3CCCCC3)c[nH]c2c1,-18.8%,35.5µM*,-10.9%
C=CCc1cccc(/C=N/c2ncccc2O)c1O,-26.8%,28.2µM*,?
C/C(=N/NC(=O)OC(C)(C)C)c1ccco1,-4.7%,-19.7%,-6.1%
CC(=O)N/C(=C\c1ccccc1)C(=O)OCc1ccccc1,2.6%,15.3%,2.4%
SMILES,AmpC no deterg,Sm TGR inh,AmpC detergent
O=C(CSc1nnc(Cc2ccccc2)o1)NCc1ccco1,-13.4%,44.7µM*,?
Cc1ccc(-c2nc(NC(=O)CSc3nc(C)nc4sc5c(c34)CCCC5)ns2)cc1,/,3.0%,22.4%
CN(Cc1ccccc1)C(=O)c1cccc(NC(=O)c2nsc3ccccc23)c1,/,5.8%,20.4%
O=C(c1ccc(Br)o1)N1CCC(c2nc3ccccc3[nH]2)CC1,-8.5%,39.8µM*,?
O=S(=O)(NCc1cn2ccsc2n1)c1ccc(Oc2ccccc2)cc1,3.98µM*,1.5%,0.1%
Cc1ccc(-c2cc(C(F)F)n3ncc(C(=O)N4CCCc5ccccc54)c3n2)cc1,-22.1%,1.9%,-7.4%
CCc1ccc2oc(-c3cccc(NC(=O)C(C)(C)Oc4ccc(Br)cc4)c3)nc2c1,/,12.4%,2.6%
